Sampled rows, rich in hits. Any-hit rate of the full collection: about 0.47%.
AID inh – blocks human AID cytidine deaminase activity | Q9GZX7 | AID deamination FRET fluorescence, UDG-coupled, 4 h | Potency, µM (top dose mostly 115 µM), most hits filed as inhibitors | 91,000 compounds, 0.32% hits; also: nearly all actives have a fitted effect of over 25% in size
Target sequence (Q9GZX7 whole entry, looked up): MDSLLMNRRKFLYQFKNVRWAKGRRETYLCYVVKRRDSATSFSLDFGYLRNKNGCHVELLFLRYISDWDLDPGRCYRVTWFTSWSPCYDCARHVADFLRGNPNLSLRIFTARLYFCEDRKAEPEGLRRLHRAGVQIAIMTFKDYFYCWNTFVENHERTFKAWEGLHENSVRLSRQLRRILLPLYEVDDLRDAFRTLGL
UDG counter – counter-screen for AID inhibitors: uracil-DNA glycosylase inhibition; Potency, µM (series often up to 115 µM), without a hit: at the highest dose activity change, negative = inhibition, usual class: inhibitors; FRET deamination/UDG coupled assay, UDG read, 4 h; 91,000 compounds, 0.14% hits; also: nearly all actives have a fitted effect of over 65% in size
Active calls of the source: *; i = inactive; ? = inconclusive; [ ] = remark or other dose. Calls follow the shape of the dose curve; as a rule, active = well fitted curve in the direction sought with a large enough effect; inconclusive = small, poorly fitted or top-dose-only effect, or another doubt; inactive = no such curve, though single readings can be large; an effect the other way counts as inactive or inconclusive. % is scaled to controls: 0 for no effect and ±100 for the full control effect; potency is read from the fitted curve at half-maximal effect.

SMILES	AID inh	UDG counter
Cc1ccc(Cn2ccnc2SCC(=O)Nc2ccc3c(c2)OCCO3)cc1	i	-13%
CC(C)(CNC(=O)NCC1CC=CCC1)C(N)=O (centres undefined)	i	5%
CC(C)NC(=S)NNC(=O)c1ccco1	i	2%
CCn1cc2nc(SCc3cccc(C(F)(F)F)c3)n(CCc3ccccc3)c(=O)c2n1	?	-14%
C=Cc1ccc(CSc2nc(-c3ccc(C)cc3)nc3c2Cc2c(CO)cnc(C)c2O3)cc1	32µM*	6%
CCc1ccc(-c2nc3c(c(SCc4ccccc4)n2)Cc2c(CO)cnc(C)c2O3)cc1	i	-7%
O=Cc1cccc(OCc2ccc(Br)cc2)c1	i	-12%
C#CC(CC)(CC)NC(=O)Cc1cccc(C)c1	i	0%
CCOc1ccc(NC(=O)Cn2cnc3c(cnn3-c3cc(Cl)ccc3C)c2=O)cc1	i	-8%
CCC1CCCCN1C(=O)CCc1nc2ccccc2c(=O)[nH]1 (centres undefined)	i	-2%
CCOCCCn1c(=N)c(C(=O)NC(C)c2ccccc2)cc2c(=O)n3cccc(C)c3nc21 (centres undefined)	22µM*	-21%
Cc1cc(C)n(-c2nc3ccccc3nc2N2CCN(S(=O)(=O)c3ccc4ccccc4c3)CC2)n1	i	89µM*
CCCCOc1c(Cl)cc(C(=O)N(Cc2ccc(C)o2)C2CCS(=O)(=O)C2)cc1Cl (centres undefined)	?	89µM*
COc1ccccc1C(=O)Nc1ccc(NC(=O)c2cccs2)cc1	?	-13%
CC1=C(C(=O)Nc2ccc(C)cc2C)C(c2ccc(Br)cc2)NC(=O)N1 (centres undefined)	i	-8%
O=C(c1cnn(-c2ccc(F)cc2)c1-n1cccc1)N1CCC2(CC1)OCCO2	i	13%
O=S(=O)(c1cccc2nsnc12)n1cccn1	i	2%
Cc1cccc(C2(c3cccc(C)c3)CC2C(=O)NC(C)(C)C)c1 (centres undefined)	i	3%
Cc1ccc(C(=O)Nc2sc3c(c2C(=O)NCc2ccco2)CCC(C(C)(C)C)C3)cc1 (centres undefined)	i	2%
Cc1c(Cl)cccc1NC(=S)NNC=O	i	0%
COc1ccc2[nH]c(C)c(C(=O)CN3CCC(C)CC3)c2c1	i	0%
N#Cc1cccc(NC(=O)COC(=O)c2ccc3ccccc3n2)c1	i	0%
Cc1ccc(Cl)cc1N(C)C(=O)c1cnc(N2CCOCC2)c2ccccc12	i	51%
Cc1cc(N)c2ccccc2[n+]1CCCCCCCCCC[n+]1c(C)cc(N)c2ccccc21	50µM*	89µM*
Cc1cc(C)n(-c2nc3ccccc3nc2N2CCN(C(=O)c3ccccc3)CC2)n1	i	12%
SMILES	AID inh	UDG counter
CCCCNC(=O)C1CCCN(Cc2nc(-c3ccc(Cl)cc3)oc2C)C1 (centres undefined)	i	?
CCOc1ccc(C(=O)c2cn(CC(=O)Nc3ccc4c(c3)OCO4)c3ccc(OC)cc3c2=O)cc1	45µM*	-16%
Brc1c(Br)c(Br)c2n[nH]nc2c1Br	40µM*	7%
CC(C)(C)c1ccc(CCC(=O)Nc2cccnc2)cc1	i	7%
Cc1ccc(OCCn2c(C3CC(=O)N(Cc4ccc(F)cc4)C3)nc3ccccc32)c(C)c1 (centres undefined)	35µM*	?
COc1ccc(Nc2ncc3c(n2)CCN(Cc2cc(Br)cs2)C3)c(OC)c1	?	89µM*
COC(=O)COc1ccc(-c2nnc(Nc3ccc(OC)cc3)c3ccccc23)cc1	i	-8%
O=C1C(SCCO)=C(SCCO)C(=O)c2ccccc21	11µM*	-10%
COc1cccc(C(=O)OCc2cccc(C#N)c2)c1OC	i	0%
CCc1c(C)sc(NC(=O)/C=C/c2ccc(F)cc2)c1C#N	i	1%
CCC(Sc1nc2c(sc3ccccc32)c(=O)n1CCc1ccc(OC)c(OC)c1)C(=O)N(CC)CC (centres undefined)	32µM*	-18%
O=C(O)C(Sc1nccc2ccccc12)c1ccccc1 (centres undefined)	i	-7%
CCCOc1ccc(-c2cc(C(F)(F)F)c(C#N)c(SCCC(=O)O)n2)cc1	79µM*	-21%
CCN1CCN(CCNC(=O)c2cc3n(n2)CC(C)(C(=O)NCCC(C)C)N(C)C3=O)CC1 (centres undefined)	i	0%
Oc1ccc(N=Cc2ccc3ccccc3c2)cc1	14µM*	?
O=C(Nc1cccc(C(F)(F)F)c1)C1CCN(S(=O)(=O)c2cccs2)CC1	?	79µM*
CC(C)(C)C(=O)NCCCC(=O)NC1CCCCC1	i	-6%
O=C(Nc1ccc(F)cc1)c1ccc[n+]([O-])c1	i	6%
Cc1cc(=O)n(Cc2ccc(F)cc2Cl)c2c1c(C)nn2-c1ccccc1	i	38%
CCCCOc1ccc(C(=O)NCCc2csc(-c3cccc(F)c3)n2)cc1	i	5%
Cc1ccccc1C1/C(=C(\O)c2ccccc2F)C(=O)C(=O)N1c1ccc(CC(=O)O)cc1 (centres undefined)	i	3%
COc1ccc2[nH]c(C)c(C(=O)CN3CCC(Cc4ccccc4)CC3)c2c1	i	89µM*
O=C(NC1CCCCC1)c1ccnc(Cl)c1	i	-6%
COc1cc2c(=O)c(S(=O)(=O)c3ccc(C)cc3)cn(Cc3cccc(C)c3)c2cc1OC	40µM*	-19%
O=C(CCc1ncc(-c2ccccc2)o1)Nc1ccccc1	i	-3%
SMILES	AID inh	UDG counter
COc1cccc(C(=O)N(Cc2ccc(C)o2)C2CCS(=O)(=O)C2)c1 (centres undefined)	i	6%
CC(=O)C1=CC[C@H]2[C@@H]3CC[C@H]4C[C@@H](O)CC[C@]4(C)[C@H]3CC[C@]12C	i	-7%
CCOC(=O)CSc1nc(-c2ccc(OCC)cc2)cc(C(F)(F)F)c1C#N	i	1%
CC(C)(C)c1ccc(C(=O)NCC(c2cccs2)S(=O)(=O)c2cccs2)cc1 (centres undefined)	?	-4%
Cc1nc2nc(NC(=O)c3ccc(C(C)(C)C)cc3)[nH]n2c(=O)c1Cl	32µM*	5%
Cc1nc2nc(SCC(=O)N(C)Cc3ccccc3)nn2c(C)c1Cc1ccccc1Cl	45µM*	-15%
Cc1ccc(C(C)C)c(OCC(=O)N2CCC(c3nc4ccccc4o3)CC2)c1	40µM*	-4%[57.5 µM]
COc1ccc(-c2nc3ccccc3n2Cc2ccc(Cl)cc2)cc1	45µM*	?
Cc1ccc(C)c(N2CCN(C(=O)C3CCN(Cc4nc(-c5cccc(Cl)c5)oc4C)CC3)CC2)c1	i	89µM*

Screens (PubChem BioAssay)
